# In the library only some 3.6% were active in any assay of this set; here they are far more common.
# Rango complex inh: Rango-importin beta binding inhibition; Potency, µM (highest dose often 92.2 µM), for inactives: top-dose inhibition of complex formation; Rango CFP/YFP FRET sensor + importin beta, 45 min; AID 540263; Q14974; 0.031% of 340,000 active; calls by dose curve;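 also: potency is read from the fitted curve at half-maximal effect; 0% = DMSO wells and 100% = buffer wells lacking importin beta; nearly all actives have a fitted effect of over 15% in size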
#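 Inhibition scored from the CFP 486 nm/YFP 530 nm FRET ratio 45 min after adding 0.125 microM importin beta to 50 nM Rango biosensor preincubated 5 min with compound (room temperature, PBS with DTT, Tween-20, BSA). No-importin wells as positive control.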
# VDR inh: inhibitors of human vitamin D receptor; P11473; VDR-SRC2-3 peptide fluorescence polarization, 2 h; Potency, µM, for inactives: max response, negative = inhibition, hits mostly inhibitors; 0.93% of 400,000 active; AID 504847; also: potency is read from the fitted curve at half-maximal effect; % is scaled to controls: 0 for no effect and ±100 for the full control effect
#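 After 23 nl compound addition and a short centrifugation, plates sat for 2 hours at ambient temperature; polarization of fluorescence then indicated loss of VDR binding to peptide SRC2-3.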
# GCN5L2 inh: GCN5L2 (KAT2A) acetyltransferase inhibition. GCN5L2 HAT assay, ThioGlo1 CoA-SH fluorescence. Potency, µM (highest dose often 58.9 µM), for inactives: at the highest dose activity change, negative = inhibition, most hits filed as inhibitors. 0.21% of 390,000 active; also: potency is read from the fitted curve at half-maximal effect; % is scaled to controls: 0 for no effect and ±100 for the full control effect
#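 GCN5L2 (20nM final) in 50mM HEPES, 0.1mM EDTA pH 7.5, 0.01% Tween-20 was preincubated 15 min at room temperature with compound, then given ThioGlo1 (50uM), H3(1-25) peptide (75uM) and acetyl-CoA (70uM); CoA-thiol fluorescence (Ex340/Em540) was read at 0 and 20 min.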
# PLK1 PBD block: blocks phosphopeptide binding to human PLK1 polo-box domain; P53350; 2.8% of 360,000 active; Plk1 PBD binding of FITC phosphopeptide, fluorescence polarization; Potency, µM, for inactives: max response, negative = inhibition, actives largely listed as inhibitors; also: potency is read from the fitted curve at half-maximal effect; series mostly up to about 57 µM; % is scaled to controls: 0 for no effect and ±100 for the full control effect; nearly all actives have a fitted effect of over 65% in size
# Rango release inh: inhibition of RanGTP-driven Rango-importin beta dissociation; Potency, µM (highest dose often 46.1 µM), inactives show top-dose activity change, negative = inhibition; 0.071% of 340,000 active; Biochemical FRET Rango-importin beta, RanGTP-induced dissociation; O95149+P62826; calls by dose curve; also: potency is read from the fitted curve at half-maximal effect; % of control where 0% means no effect; nearly all actives have a fitted effect of over 45% in size
#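 FRET read at 45 min, room temperature: inhibitors block the CFP/YFP signal rise when RanGTP (0.6 uM Ran, 2 mM GTP, 0.2 uM RCC1) frees Rango (0.1 uM) from importin beta (0.25 uM). Pre-read after 5 min compound exposure flags interference.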
# PI5P4K alpha inh: PI5P4K alpha (human) kinase inhibition. P48426. PI5P4Kalpha enzyme, ADP-Glo luminescence, 60 min; active compounds read low. max response, %. 1.2% of 330,000 active; active = max response of -50% or lower; inconclusive = between -30% and -50%; inactive = -30% or higher; also: value at the top dose of about 77 µM; % is scaled to controls: 0 for no effect and ±100 for the full control effect
#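 ADP-Glo luminescence end-point read after a 60 min room-temperature kinase reaction of PI5P4Kalpha plus substrate, initiated with ATP at 5 microM final. Buffer: 0.038 M HEPES pH 7.4, EGTA, 0.1% CHAPS, 5% DMSO.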
# * hit, by the source's call; ? = inconclusive; / = no result shown; ! = not confirmed by another sample. Unless noted, calls follow the shape of the dose curve; as a rule, active = well fitted curve in the direction sought with a large enough effect; inconclusive = small, poorly fitted or top-dose-only effect, or another doubt; inactive = no such curve, though single readings can be large; an effect the other way counts as inactive or inconclusive.
SMILES,Rango complex inh,VDR inh,GCN5L2 inh,PLK1 PBD block,Rango release inh,PI5P4K alpha inh
CN(C)CC1CCC/C(=C/c2ccc(Cl)cc2)C1=O (stereo not drawn),-1%,79µM*,/,6µM*,-10%,18
Cc1cc2c(cc1S(=O)(=O)NCc1ccc(F)cc1)OCCN2C,/,-2%,-4%,/,/,/
O=C(O)c1cc(S(=O)(=O)Nc2ccc3oc(=O)sc3c2)ccc1O,1%,79µM*,-9%,6.7µM*,3%,-60*
CC(=O)c1c(C)oc2ccc(NS(=O)(=O)c3ccc(O)c(C(=O)O)c3)cc12,0%,-17%,-8%,-17%,-11%,-21
Cc1cc(/C=N/NC(N)=S)c(O)c(/C=N/NC(N)=S)c1,?,-7%,-6%,?,?,-64*
CCOc1ccc(CCNC(=O)Cn2ncc3c(=O)oc4ccc(C)cc4c32)cc1,/,5%,-4%,/,/,/
COc1cccc(NC(=O)Cc2cccs2)c1,0%,-7%,-6%,-9%,-4%,3
CC(=O)N1CCc2c(sc3c2c(=O)n(CCc2ccccc2)c(=O)n3Cc2cccc(C)c2)C1,/,-14%,-9%,/,/,/
CC(=O)NC(c1ccco1)c1cc(Cl)c2ccc(N3CCCCC3)nc2c1O (stereo not drawn),/,/,-5%,/,/,/
O=C(CN1C(=O)CCc2cc(S(=O)(=O)N3CCOCC3)ccc21)NCc1ccccc1Cl,/,3%,22%,/,/,/
CCCCNC(=O)C(CC)n1c(SCc2cccc(F)c2)nc2ccncc21 (stereo not drawn),/,-17%,/,/,/,/
CCc1nnc(NC(=O)c2cc(-c3ccccn3)nc3ccccc23)s1,3%,-1%,2%,-2%,-15%,2
CC(C)(C)NC(=O)C(c1c[nH]c2ccccc12)N(C(=O)Cn1nnc(-c2ccc(F)cc2)n1)c1cccc(O)c1 (stereo not drawn),-2%,?,-11%,27µM*,1%,-21
O=C(c1ccco1)N1CCCN(C(=O)c2ccco2)CC1,3%,?,-28%,19µM*,10%,/
Cc1nc2sc(C)c(C)n2c(=O)c1S(=O)(=O)N1CCN(c2ccccc2F)CC1,/,15%,-2%,/,/,/
O=C(O)CSCCc1ccccn1,0%,1%,-3%,30µM*,-10%,1
CCOC(=O)c1cc(-c2ccc(OC)cc2)n(CCC(=O)NC2CCCCC2)c1C,/,3%,-1%,/,/,/
CCN(CC)CCOC(=O)c1ccc(N/C=C(/C#N)c2nc(-c3cccc(OC)c3)cs2)cc1,3%,-3%,-10%,-10%,-1%,0
COc1ccc(OCC(=O)Nc2ccc3c(c2)nc(CN2CCCC2)n3C)cc1,-3%,3%,-7%,27µM*,7%,0
CCc1cccc(C)c1NC(=O)Cn1ccn(-c2ccc(F)cc2)c(=O)c1=O,/,17%,1%,/,/,/
CN(Cc1ccco1)c1ncnc2ccc(-c3ccoc3)cc12,0%,50µM*!,-23%,/,-2%,/
Cc1ccc(-c2nnn(CC(=O)Nc3nnc(C(C)C)s3)n2)cc1,0%,-7%,0%,27µM*,23%,-6
O=C(Nc1cccc(Cl)c1)Nc1ccccc1C(=O)O,1%,-8%,2%,-15%,8%,0
O=S(=O)(c1ccc(NC(=S)NC2CCCC2)cc1)N1CCCC1,1%,?,-12%,15µM*,-6%,?
CCC(=O)Nc1ccc(C(=O)CSc2nnc(-c3ccccc3F)n2C2CC2)cc1,-1%,-13%,-4%,-10%,21%,-51*
SMILES,Rango complex inh,VDR inh,GCN5L2 inh,PLK1 PBD block,Rango release inh,PI5P4K alpha inh
Cc1cc2nc3c(=O)n(CCc4ccccc4)c(=O)[nH]c3nc2cc1N,?,-27%,?,2.7µM*,?,-86*
Cc1ccc(-c2nc(-c3cc4cc(Cl)ccc4oc3=O)sc2C)cc1,/,-10%,/,/,/,/
Cn1c(CNC(=O)c2ccccc2)nnc1SCC(=O)Nc1nccs1,0%,?,-4%,3.4µM*,1%,?
O=C1Nc2ccc(Br)cc2/C1=C/C1CC=CCC1 (stereo not drawn),6%,71µM*,-9%,-18%,0%,6
O=C(Cn1c(=O)n(Cc2ccco2)c(=O)c2c3c(sc21)CCCC3)Nc1ccccc1,-6%,-10%,-8%,?,-2%,1
COc1ccc(/C=N/N=C2/NC(=O)C(CC(=O)O)S2)cc1OCc1ccccc1Cl (stereo not drawn),1%,-18%,-2%,-24%,0%,?
COc1ccc(C(=S)Nc2ccc(C)cc2)cc1,0%,?,0%,21µM*,-1%,-17
CCN1CCOC(=O)C1CC(=O)Nc1ccc(Br)cc1 (stereo not drawn),/,?,0%,/,/,/
Cc1nc(-c2ccccc2)sc1CCNS(=O)(=O)c1ccccc1,/,17%,-1%,/,/,/
CC(C)(C)Cc1nnc(NC(=O)c2ccc3c(c2)OCO3)s1,-1%,?,-10%,15µM*,-11%,?
O=C(c1cccs1)n1nc(-c2ccccc2)nc1NCc1ccco1,3%,1%,0%,27µM*,4%,-10
NCCOc1ccccc1OCCN,?,16%,1%,-5%,2%,2
O=S1(=O)c2ccccc2N(Cc2ccc(Cl)cc2F)c2ccccc21,/,0%,-3%,/,/,/
COc1ccc(/C=N/n2cnn(Cc3ccccc3Cl)c2=S)cc1OC,1%,-8%,-22%,24µM*,3%,4
COC(=O)c1ccccc1NC(=O)Cc1nc(-c2ccc(OC)cc2)no1,/,-1%,-6%,/,/,/
COc1ccc2[nH]c(=O)c(CN(C(=O)c3cccnc3)c3ccc(C)cc3)cc2c1,2%,9%,-4%,-3%,0%,-4
CCCCCCCCCCCCCCCCCC(=O)OCC(C)O (stereo not drawn),/,-2%,5%,/,/,/
N#CC1=C2Nc3ccccc3N2C(=O)NC1(c1ccccc1)C(F)(F)F (stereo not drawn),2%,-24%,-5%,24µM*,1%,-8
CC1(C)CC(=O)C2=C(C1)c1c(ccc3ccccc13)NC2c1cc([N+](=O)[O-])cc([N+](=O)[O-])c1O (stereo not drawn),-2%,-6%,?,3.4µM*,14%,-59*
CCCCCn1c(=O)[nH]c2cc(C(=O)N3CCN(c4cc(Cl)ccc4C)CC3)ccc2c1=O,/,4%,-5%,/,/,/
CCc1c(C)sc2c1CCN(C(=O)Nc1cc(C)ccc1OC)C2c1ccc(F)cc1 (stereo not drawn),/,13%,2%,/,/,/

# Compound activity: PubChem BioAssay, National Center for Advancing Translational Sciences (NCATS)
